{"source": "PubChem BioAssay (NCATS)", "key": {"[1]": {"molecular_target": "Glucocorticoid receptor (Homo sapiens) (UniProt P04150)", "sequence (P04150 whole entry, looked up, the tested form may be a part)": "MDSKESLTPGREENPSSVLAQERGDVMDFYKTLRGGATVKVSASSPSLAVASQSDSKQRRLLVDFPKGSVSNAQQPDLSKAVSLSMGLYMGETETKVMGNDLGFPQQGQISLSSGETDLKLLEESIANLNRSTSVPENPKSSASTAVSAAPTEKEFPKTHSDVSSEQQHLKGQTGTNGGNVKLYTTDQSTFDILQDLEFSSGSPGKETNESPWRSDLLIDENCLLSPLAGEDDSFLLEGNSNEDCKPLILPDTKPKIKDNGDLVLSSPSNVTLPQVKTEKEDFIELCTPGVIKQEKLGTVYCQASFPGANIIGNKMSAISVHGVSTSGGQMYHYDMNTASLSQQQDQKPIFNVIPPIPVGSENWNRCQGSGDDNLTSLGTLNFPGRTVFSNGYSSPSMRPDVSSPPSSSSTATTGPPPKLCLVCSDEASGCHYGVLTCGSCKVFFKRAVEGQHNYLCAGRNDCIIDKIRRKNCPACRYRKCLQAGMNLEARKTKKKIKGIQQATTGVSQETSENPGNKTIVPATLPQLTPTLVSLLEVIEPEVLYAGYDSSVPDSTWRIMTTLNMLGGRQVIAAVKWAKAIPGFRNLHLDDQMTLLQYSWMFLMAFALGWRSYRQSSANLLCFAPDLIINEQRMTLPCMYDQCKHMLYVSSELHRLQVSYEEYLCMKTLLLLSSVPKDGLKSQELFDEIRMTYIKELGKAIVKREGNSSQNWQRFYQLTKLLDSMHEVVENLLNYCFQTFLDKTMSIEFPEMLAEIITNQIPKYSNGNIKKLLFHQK", "assay": "GR-GFP Redistribution (AID 450;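 active = compounds whose dose series gives a full or clear partial fitted curve of increased nuclear translocation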; also: potency is read from the fitted curve at half-maximal effect)", "details": "U2OS GR-GFP nuclear translocation, laser cytometry, 2 h"}, "[2]": {"molecular_target": "Glucocorticoid receptor (Homo sapiens) (UniProt P04150)", "assay": "GR-EFC Redistribution (AID 451; calls by dose curve; also: potency is read from the fitted curve at half-maximal effect)", "details": "CHO-K1 GR-EFC translocation, beta-gal luminescence, 2 h", "outline": "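Translocation of GR-ED fusion to nuclear EA restores b-gal, read by luminescence after 1 h room-temperature detection. Engineered CHO-K1 biosensor cells, 1,000/well, exposed 2 h at 37 C to titrations up to 46 uM final.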"}, "[3]": {"molecular_target": "Mitogen-activated protein kinase 10 (Mus musculus) (UniProt Q61831)", "assay": "JNK3 AlphaScreen Assay (AID 530; active = well fitted curve in either direction with a large enough effect, not every such curve was filed as active;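 also: kinase came from lysate of stimulated human HepG2 cells; signal reports phosphorylation of biotinylated GST-cJun 1-79 at Ser73 with 10 µM ATP; % is scaled to controls: 0 for no effect and ±100 for the full control effect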)", "outline": "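qHTS titrations with 15 min compound pre-incubation before adding ATP (10 uM final). Read-out: AlphaScreen of Ser73-phosphorylated biotin-GST-cJun using HepG2 lysate JNK3 activated by IL-1β and TNFα.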"}, "[4]": {"molecular_target": "Cytochrome P450 2D6 (Homo sapiens) (UniProt P10635)", "sequence (P10635 whole entry, looked up)": "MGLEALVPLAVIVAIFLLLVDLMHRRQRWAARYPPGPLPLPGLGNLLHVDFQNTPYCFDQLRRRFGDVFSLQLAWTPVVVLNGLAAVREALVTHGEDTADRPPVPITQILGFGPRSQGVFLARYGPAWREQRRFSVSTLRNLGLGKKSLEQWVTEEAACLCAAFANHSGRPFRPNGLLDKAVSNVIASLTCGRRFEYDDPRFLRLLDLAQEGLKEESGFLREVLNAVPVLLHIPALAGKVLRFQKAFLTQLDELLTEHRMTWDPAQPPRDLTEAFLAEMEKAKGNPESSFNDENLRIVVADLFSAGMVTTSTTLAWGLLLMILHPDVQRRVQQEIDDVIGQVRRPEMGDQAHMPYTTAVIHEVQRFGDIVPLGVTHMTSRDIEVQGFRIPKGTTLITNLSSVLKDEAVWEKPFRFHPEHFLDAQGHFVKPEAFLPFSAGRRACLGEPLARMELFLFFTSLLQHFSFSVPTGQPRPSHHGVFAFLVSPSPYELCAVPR", "assay": "qHTS Assay for Inhibitors and Substrates of Cytochrome P450 2D6 (AID 891); also: potency is read from the fitted curve at half-maximal effect; nearly all actives have a fitted effect of over 60% in size", "outline": "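Luminescent read-out of luciferin formed by 5 nM human CYP2D6 demethylating 30 uM Luciferin-ME EGE (Km level) over 60 min at room temperature after NADPH regeneration addition. Data normalized to full inhibition by 1.43 uM quinidine.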"}, "[5]": {"molecular_target": "Cytochrome P450 2C19 (Homo sapiens) (UniProt P33261)", "sequence (P33261 whole entry, looked up)": "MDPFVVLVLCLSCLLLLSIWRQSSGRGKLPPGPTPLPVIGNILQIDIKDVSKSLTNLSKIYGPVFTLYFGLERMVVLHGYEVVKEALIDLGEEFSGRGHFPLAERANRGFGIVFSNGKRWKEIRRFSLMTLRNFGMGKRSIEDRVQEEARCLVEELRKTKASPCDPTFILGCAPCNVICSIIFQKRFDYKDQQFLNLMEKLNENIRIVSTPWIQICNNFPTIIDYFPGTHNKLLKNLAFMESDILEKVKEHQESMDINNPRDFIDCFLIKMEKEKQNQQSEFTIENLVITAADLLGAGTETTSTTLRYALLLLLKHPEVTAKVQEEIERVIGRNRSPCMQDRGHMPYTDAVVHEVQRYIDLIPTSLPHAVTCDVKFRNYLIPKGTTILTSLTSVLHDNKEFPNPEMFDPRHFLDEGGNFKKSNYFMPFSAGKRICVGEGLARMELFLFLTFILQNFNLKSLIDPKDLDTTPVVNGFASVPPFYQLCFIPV", "assay": "qHTS Assay for Inhibitors and Substrates of Cytochrome P450 2C19 (AID 899); also: potency is read from the fitted curve at half-maximal effect; nearly all actives have a fitted effect of over 60% in size", "outline": "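Luminescence readout of luciferin formed from 10uM Luciferin-H EGE (KM level) by 5 nM CYP2C19 in 50mM KPO4. 60 min NADPH-driven reaction at 37C after 10 min compound preincubation; data scaled to 57uM ketoconazole inhibition.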"}, "[6]": {"assay": "qHTS Assay for Lipid Storage Modulators (AID 1519; calls by dose curve; as to activity change, negative = inhibition: % is scaled to controls: 0 for no effect and ±100 for the full control effect)", "details": "Drosophila S3 cells, BODIPY lipid droplet/cell ratio, laser cytometry, cells loaded with oleic acid", "outline": "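Cells seeded at 5,000 per well were treated with compounds over a concentration series and loaded with oleic acid (400 uM, as added). Lipid droplet fluorescence (488 nm excitation, 500-530 nm channel) was read by laser-scanning cytometry and normalized to 20 uM Triacsin C.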"}, "[7]": {"molecular_target": "DNA dC->dU-editing enzyme APOBEC-3G (Homo sapiens) (UniProt Q9HC16)", "sequence (Q9HC16 whole entry, looked up)": "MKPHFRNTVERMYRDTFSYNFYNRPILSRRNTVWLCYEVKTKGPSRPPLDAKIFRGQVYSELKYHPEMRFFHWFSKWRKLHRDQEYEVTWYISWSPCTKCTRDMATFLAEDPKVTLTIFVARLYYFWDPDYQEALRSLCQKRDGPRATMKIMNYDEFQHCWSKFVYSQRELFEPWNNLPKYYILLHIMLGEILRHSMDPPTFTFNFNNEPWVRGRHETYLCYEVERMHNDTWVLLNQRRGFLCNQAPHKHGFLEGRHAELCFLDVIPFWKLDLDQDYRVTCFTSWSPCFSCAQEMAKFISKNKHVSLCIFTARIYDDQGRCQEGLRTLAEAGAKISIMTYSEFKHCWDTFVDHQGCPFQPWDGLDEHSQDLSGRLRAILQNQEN", "assay": "qHTS for inhibitors of Vif-A3G interactions: Validation (AID 588379); also: 0% is about no effect", "outline": "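Yellow fluorescence (Ex 488, Em 500-530) of Vif-coexpressing HeLa A3G-eYFP cells, scanned by Acumen cytometer, reports blocked A3G degradation. Cells plated at 700/well overnight at 37 deg C before compound addition, then a further overnight compound incubation at 37 deg C.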"}, "[8]": {"tested_on": "Zika virus NS2B-NS3 protease", "assay": "Primary screen GU AMC qHTS for Zika virus inhibitors (AID 1347154);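 also: 0% = no-inhibitor control and -100% = no-enzyme control; nearly all actives have a fitted effect of over 70% in size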", "outline": "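Fluorogenic AMC-substrate cleavage by noncovalent NS2B-NS3 protease complex (25 nM, pH 8.0 Tris buffer with Tween 20) followed for 15 minutes at room temperature (~20% conversion). Percent inhibition from ex340/em450 signal change, fitted by 4-parameter Hill equation.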"}, "[9]": {"assay": "Cell Viability qHTS for small molecule stabilizers of the endoplasmic reticulum resident proteome (AID 1508629);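 also: compound exposure about 46 h in total before the viability read; % is scaled to controls: 0 for no effect and ±100 for the full control effect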", "details": "cell viability counter-screen, 100 nM thapsigargin for final 4 h"}, "[10]": {"assay": "Confirmatory qHTS for small molecule stabilizers of the endoplasmic reticulum resident proteome: Secreted ER Calcium Modulated Protein (SERCaMP) assay (AID 1508628); also: nearly all actives have a fitted effect of over 40% in size; also: potency is read from the fitted curve at half-maximal effect", "outline": "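Reporter secretion upon ER calcium depletion (100 nM thapsigargin, 4 h, 37C) is measured as medium luminescence with coelenterazine, after 16 h compound pretreatment of SH-SY5Y-GLuc-SERCaMP cells; primary at three concentrations up to 38.3 uM, follow-up at 11 (up to 76.6 uM).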"}, "[11]": {"molecular_target": "Cytochrome P450 1A2 (Homo sapiens) (UniProt P05177)", "sequence (P05177 whole entry, looked up)": "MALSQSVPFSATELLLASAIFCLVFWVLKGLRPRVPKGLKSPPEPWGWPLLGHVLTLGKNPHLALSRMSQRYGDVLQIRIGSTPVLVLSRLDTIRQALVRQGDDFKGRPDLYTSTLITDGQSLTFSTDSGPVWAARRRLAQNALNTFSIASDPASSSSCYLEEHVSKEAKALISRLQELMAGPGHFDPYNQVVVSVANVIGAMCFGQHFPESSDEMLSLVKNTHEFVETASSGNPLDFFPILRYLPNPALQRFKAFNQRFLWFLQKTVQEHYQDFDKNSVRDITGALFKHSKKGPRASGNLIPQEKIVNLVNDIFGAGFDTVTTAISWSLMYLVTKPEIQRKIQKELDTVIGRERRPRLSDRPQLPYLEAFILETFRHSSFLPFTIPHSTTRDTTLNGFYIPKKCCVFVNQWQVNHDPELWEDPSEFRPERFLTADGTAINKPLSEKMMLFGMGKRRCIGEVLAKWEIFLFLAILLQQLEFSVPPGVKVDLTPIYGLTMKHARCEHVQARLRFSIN", "assay": "p450-cyp1a2 (AID 410; calls by dose curve; also: potency is read from the fitted curve at half-maximal effect)", "outline": "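O-Demethylation of luciferin 6' methyl ether by human CYP1A2 is monitored as luciferase luminescence. Substrate sits at Km (100uM); enzyme is 20nM. Values are scaled to 57 uM furafylline as maximal inhibition.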"}, "[12]": {"molecular_target": "3',5'-cyclic-AMP phosphodiesterase 4B (Homo sapiens) (UniProt Q07343)", "sequence (Q07343 whole entry, looked up)": "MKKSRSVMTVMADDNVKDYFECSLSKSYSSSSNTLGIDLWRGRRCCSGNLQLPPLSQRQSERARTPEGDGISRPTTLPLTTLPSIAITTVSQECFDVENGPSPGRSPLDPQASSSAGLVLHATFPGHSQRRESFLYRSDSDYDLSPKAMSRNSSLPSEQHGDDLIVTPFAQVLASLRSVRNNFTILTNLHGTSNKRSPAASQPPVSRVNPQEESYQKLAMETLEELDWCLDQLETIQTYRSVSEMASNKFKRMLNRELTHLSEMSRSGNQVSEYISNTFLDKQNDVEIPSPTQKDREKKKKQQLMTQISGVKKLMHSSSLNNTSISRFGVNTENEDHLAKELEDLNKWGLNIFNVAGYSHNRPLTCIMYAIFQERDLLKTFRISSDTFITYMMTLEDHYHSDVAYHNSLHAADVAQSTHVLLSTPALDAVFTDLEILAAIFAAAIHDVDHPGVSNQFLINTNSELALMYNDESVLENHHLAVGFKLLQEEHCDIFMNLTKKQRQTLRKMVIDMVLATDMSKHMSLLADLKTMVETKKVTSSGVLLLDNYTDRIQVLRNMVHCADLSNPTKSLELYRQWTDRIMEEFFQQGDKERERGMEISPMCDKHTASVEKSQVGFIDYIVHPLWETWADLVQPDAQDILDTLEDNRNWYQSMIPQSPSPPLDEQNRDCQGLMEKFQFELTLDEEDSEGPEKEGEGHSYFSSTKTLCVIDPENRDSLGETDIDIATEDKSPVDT", "assay": "qHTS Assay for Inhibitors of PDE-IV (AID 607; active = well fitted activation curve with a large enough effect in the main read-out, with a control signal flat, not every such curve was filed as active; also: % of control where 0% means no effect)", "outline": "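ACTOne HEK293 cells carry a modified cAMP-gated CNG channel and express endogenous PDE4; plated 1000 cells/well, compounds up to 22.9 uM final. Membrane-potential dye fluorescence (ex 535/em 590) was read; parental cells received 10 uM forskolin + 100 uM RO 20-1724.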"}, "[13]": {"molecular_target": "Cytochrome P450 3A4 (Homo sapiens) (UniProt P08684)", "sequence (P08684 whole entry, looked up)": "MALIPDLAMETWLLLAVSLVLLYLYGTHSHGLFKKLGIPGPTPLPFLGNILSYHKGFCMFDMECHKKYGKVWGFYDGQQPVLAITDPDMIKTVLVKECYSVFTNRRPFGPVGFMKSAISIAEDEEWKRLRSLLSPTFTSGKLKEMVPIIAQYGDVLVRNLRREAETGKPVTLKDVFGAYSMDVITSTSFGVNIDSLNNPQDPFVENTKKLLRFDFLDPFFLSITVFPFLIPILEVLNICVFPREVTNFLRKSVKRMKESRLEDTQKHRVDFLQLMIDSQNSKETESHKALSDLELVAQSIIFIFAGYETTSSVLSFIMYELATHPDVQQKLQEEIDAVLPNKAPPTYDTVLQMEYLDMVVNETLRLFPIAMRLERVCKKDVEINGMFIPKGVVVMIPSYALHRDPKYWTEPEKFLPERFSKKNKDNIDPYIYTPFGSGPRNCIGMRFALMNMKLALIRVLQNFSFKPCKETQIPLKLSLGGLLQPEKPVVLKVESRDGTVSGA", "assay": "qHTS Assay for Activators of Cytochrome P450 3A4 (AID 885); also: nearly all actives have a fitted effect of over 65% in size", "outline": "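CYP3A4 activity: Luciferin-PPXE O-dealkylation, 25uM substrate, 200mM KPO4, RT throughout. Read-out is luciferase luminescence; higher values reflect activation.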"}}, "note": "Results filed as inconclusive are left out. The source made the active and inactive calls. Unless noted, calls follow the shape of the dose curve; as a rule, active = well fitted curve in the direction sought with a large enough effect; inconclusive = small, poorly fitted or top-dose-only effect, or another doubt; inactive = no such curve, though single readings can be large; an effect the other way counts as inactive or inconclusive.", "data": [{"compound": "CC[C@H](Oc1ccc(Cl)cc1)C(=O)OC1C[C@H]2CC[C@@H](C1)N2C", "note": "(some centres not stated)", "values": [{"measurement": "Potency", "setting": "[1]", "result": "> 46 µM (inactive)"}, {"measurement": "Potency", "setting": "[2]", "result": "> 46 µM (inactive)"}, {"measurement": "outcome", "setting": "[3]", "result": "inactive"}, {"measurement": "Potency", "setting": "[4]", "result": "0.0063 µM (active)"}, {"measurement": "Potency", "setting": "[5]", "result": "0.0158 µM (active)"}, {"measurement": "activity change, negative = inhibition", "setting": "[6]; at 57.5 µM (top of the series)", "result": "-0.561% (inactive)"}, {"measurement": "max response", "setting": "[6]; measured here: cell count channel max response", "result": 16.1, "unit": "%"}, {"measurement": "max response", "setting": "[6]; measured here: lipid channel max response", "result": 28.8, "unit": "%"}, {"measurement": "Potency", "setting": "[7]", "result": "inactive"}, {"measurement": "Potency", "setting": "[8]", "result": "inactive"}, {"measurement": "max response", "setting": "[9]", "result": "3.6% (inactive)"}]}, {"compound": "CCC(Oc1ccc(Cl)cc1)C(=O)OC1CC2CCC(C1)N2C", "note": "(configuration not stated)", "values": [{"measurement": "Potency", "setting": "[8]", "result": "inactive"}, {"measurement": "Potency", "setting": "[10]", "result": "8.91 µM (active)"}]}, {"compound": "Oc1ccc2c3c1O[C@H]1c4c(c5ccccc5n4Cc4ccccc4)C[C@]4(O)[C@H](C2)N(CC2CC2)CC[C@@]314", "values": [{"measurement": "Potency", "setting": "[11]", "result": "31.6 µM (active)"}, {"measurement": "Potency", "setting": "[1]", "result": "> 46 µM (inactive)"}, {"measurement": "Potency", "setting": "[2]", "result": "> 46 µM (inactive)"}, {"measurement": "outcome", "setting": "[3]", "result": "inactive"}, {"measurement": "Potency", "setting": "[12]", "result": "inactive"}, {"measurement": "Potency", "setting": "[13]", "result": "inactive"}, {"measurement": "Potency", "setting": "[7]", "result": "inactive"}, {"measurement": "Potency", "setting": "[8]", "result": "inactive"}, {"measurement": "Potency", "setting": "[10]", "result": "inactive"}]}]}
